# Reference: the supplement of paper PMC3334620
# Over roughly 33,000 sequences, “E-score (-0.5 to 0.5)” has its median near -0.0034; the highest 2% begin near 0.25. The list comes from a sample in which the highest values are over-represented; it also holds similar and randomly drawn sequences.
# Target: T1, Yap3 (UniProt P38749)
# T1 sequence: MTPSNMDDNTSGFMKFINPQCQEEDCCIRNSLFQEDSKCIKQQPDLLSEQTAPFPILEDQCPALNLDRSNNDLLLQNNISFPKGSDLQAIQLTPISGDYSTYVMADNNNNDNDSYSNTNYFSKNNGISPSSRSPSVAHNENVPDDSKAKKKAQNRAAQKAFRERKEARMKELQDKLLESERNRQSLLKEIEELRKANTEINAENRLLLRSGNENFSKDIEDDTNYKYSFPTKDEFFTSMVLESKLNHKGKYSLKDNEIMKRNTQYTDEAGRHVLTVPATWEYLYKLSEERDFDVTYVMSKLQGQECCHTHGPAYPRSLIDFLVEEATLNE
# Assay: PBM E-score (8-mer binding enrichment) (E-score (-0.5 to 0.5)); higher = stronger / more preferred TF binding
# Details: protein concentration: 100 nM; construct: GST-full length
# Protocol: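 Universal 'all 10-mer' protein binding microarrays (Agilent AMADID 015681) probed with GST-tagged S. cerevisiae TFs (full-length or DBD) made by in vitro transcription/translation (PURExpress), about 100-200 nM. Bound TF was detected with fluorescent anti-GST. Each ungapped 8-mer (which stands for itself and its reverse complement) is scored by the PBM enrichment score (E-score), a modified Wilcoxon-Mann-Whitney statistic from -0.5 to +0.5, computed with the Universal PBM Analysis Suite. Scale: above 0.35 generally sequence-specific binding.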
row,Sequence,PBM E-score
1,TTACCTAA,0.281
2,ACAGGGTG,-0.126
3,CTTTATAA,0.206
4,ATAATGTC,0.195
5,CCTCGCAC,-0.133
6,ATGTAGCA,-0.00878
7,ATTAATCG,0.191
8,ATTATTGG,0.0681
9,GAGGCACA,-0.0567
10,ACATGTTG,0.13
11,AAAAAACA,0.315
12,AGATCCTA,0.0833
13,ATAGCGTG,-0.00896
14,ACAGACCG,-0.0661
15,ATAAATAG,0.195
16,CATAAATA,0.197
17,ACACATAG,-0.0796
18,ATATGCGG,0.0287
19,ATTTCGAG,0.141
20,ATTTGTAC,0.0689
21,CGCACTTA,-0.0802
22,CGGACTAG,-0.101
23,CGACCCAG,-0.23
24,GGCATCGA,-0.125
25,ATTTCGAA,0.261

row,Sequence,PBM E-score
1,ACATTACA,0.131
2,CCTCGTAG,-0.00114
3,AGTAATTC,0.235
4,CTACTCTC,-0.0538
5,AAGTGGGT,0.0584
6,CTCTGCAC,-0.173
7,CTGACACC,-0.174
8,CCCACACA,-0.0183
9,CGATATTC,0.0953
10,GTCTTCGA,-0.122
11,GTATATTA,0.211
12,CAATTATA,0.167
13,GATATTAC,0.371
14,GTAGACCA,-0.0918
15,ATTGAAAC,0.155
16,ATACATCA,0.207
17,AATACGTG,0.0823
18,AAGCCTTC,-0.0737
19,ATTAACTC,0.193
20,AAACACTC,0.0568
21,TCAAACCA,0.165
22,AGAATCGA,0.0567
23,AGGCCACA,-0.191
24,CATGTAAA,0.0358
25,AATATAAT,0.179

row,Sequence,PBM E-score
1,AAATTTAC,0.219
2,AATTTTAT,0.266
3,AAATAATA,0.307
4,CCGAACCA,-0.116
5,CATTATGC,0.0641
6,GCGTATTA,0.148
7,CGTGCACC,-0.0988
8,AATTTTAG,0.107
9,GCGTAATA,0.305
10,AGCTCTAT,0.0447
11,GAATAATC,0.217
12,CGCAGCGA,-0.0766
13,ACATTGCC,-0.0211
14,AAATATAA,0.275
15,AGCAAAGA,0.0203
16,CTCTTTGC,0.00066
17,GAAACGAA,0.255
18,ATATTCTC,0.295
19,ACTTATGC,0.0843
20,AGTCACGG,0.00648
21,ATTAATAC,0.201
22,ATATTATG,0.399
23,CAAGACAA,0.0625
24,ATTATATC,0.16
25,ATTTGTAA,0.373

row,Sequence,PBM E-score
1,CCGTGGAA,-0.00863
2,ACGAATAT,0.212
3,AAAGACTG,-0.0469
4,AAGAAAAA,0.059
5,GCGCTCAA,-0.131
6,ATATGAGA,0.196
7,AATGGTCA,0.26
8,AAGGTCAT,-0.047
9,CATCAGAC,-0.133
10,CACGCCTA,-0.1
11,CTGTAGTA,0.281
12,TAACGGAA,0.276
13,CAAGTTGG,0.106
14,AAATTATT,0.275
15,GGCAGTCA,-0.11
16,CGTATAAA,0.156
17,ACGTGCTC,-0.0391
18,ATGTATTA,0.178
19,AATAACAT,0.164
20,TGCAATAA,0.272
21,AACGAACG,-0.00775
22,AATGTAAG,0.307
23,CGAGCTGA,0.081
24,CAGAATCA,0.0924
25,CGCAATAA,0.191

row,Sequence,PBM E-score
1,CAAAAACG,0.136
2,CTAATAAC,0.15
3,AATAACAC,0.288
4,AATATTCG,0.223
5,CGTCCTTC,0.0406
6,GACATAAC,0.22
7,ATATTACG,0.412
8,AACAACAC,0.303
9,ATAGAGGA,-0.186
10,GACACTAA,0.064
11,ATACAGAT,0.11
12,CTTGTTTA,0.0644
13,ACATTTAA,0.221
14,CTGAGTAA,0.246
15,ATTCGTTC,0.27
16,ATTAGTGC,0.299
17,CGAGGCGC,-0.0513
18,TGCGTAAA,0.132
19,CATTAATG,0.212
20,AAATTCGC,0.129
21,TAAAGATA,0.254
22,ATGAGAAA,0.181
23,ATATTTTC,0.261
24,AGATGGAA,-0.0109
25,GAGGACGC,-0.1

row,Sequence,PBM E-score
1,GCCTGCCC,-0.297
2,AAGTAACC,0.0184
3,AAGTATAC,0.266
4,TAATGATA,0.239
5,ATTTGATA,0.273
6,GGAAGGTA,-0.0252
7,AACACTGC,0.186
8,GTCGACCA,-0.0665
9,AGTAAGCA,0.00993
10,CTAGTCAA,-0.0259
11,ATAAAAAT,0.199
12,GGCCCAAA,-0.0982
13,CTTAATAC,0.0534
14,GAATATTA,0.263
15,GAGCGACA,0.0223
16,ACACCACC,-0.209
17,CGAGAACC,-0.00819
18,CAATTTCC,0.0859
19,ATATCAGG,-0.0437
20,GTGTATGA,0.0534
21,GCGATGAC,0.0826
22,AAAGGCAG,-0.0629
23,CCTAATTC,0.036
24,CACCTCTA,0.158
25,AAATATTG,0.269

row,Sequence,PBM E-score
1,ATTATCAC,0.282
2,CGGATTGC,0.0717
3,TACAACTA,-0.028
4,TCAAGCAA,-0.15
5,ATGGTGGA,-0.062
6,AGGATCAG,-0.151
7,GTCCTAAC,-0.0915
8,ACTACGTG,-0.166
9,AAATGCCG,0.113
10,TAATGAAA,0.218
11,ATGGCACC,-0.14
12,CACAAATA,0.152
13,GTCTGCAA,-0.0254
14,AAACAAAA,0.185
15,ACTTATAC,0.174
16,GCAAACAC,-0.0377
17,TATAGAAA,0.0802
18,CAAAAATC,0.051
19,CTCGAGAC,0.124
20,ATAATAAA,0.277
21,CCTACACG,-0.251
22,AAAATGGA,0.309
23,AAGATAAG,0.0204
24,CTACGCGC,-0.0286
25,ACTATAAA,0.237

row,Sequence,PBM E-score
1,GGCAATAA,0.114
2,CCCCGTCG,-0.309
3,CTAATTAC,0.253
4,ACCCGGGT,-0.12
5,ACGGAAAT,0.323
6,CAATACTA,0.0409
7,GTCAGTTA,0.113
8,CAATATAG,0.218
9,GAAATCAA,0.0981
10,AGTGAGTA,0.271
11,ATACCATC,0.119
12,CCAGTAAC,0.0196
13,GTATTACA,0.291
14,CATAATCG,0.187
15,GATAATAA,0.113
16,CATATGAA,0.132
17,ATTACGAC,0.269
18,GATTACAA,0.154
19,CTATATAC,0.367
20,ACAAAGAA,0.257
21,CTGTAATA,0.113
22,ATCATAAA,0.193
23,CGTAATGC,0.203
24,GATAAAAA,0.192
25,CTGACTTA,0.16

row,Sequence,PBM E-score
1,CTTATTGA,0.0574
2,ATTGAAAT,0.263
3,GTAGAGAA,0.0971
4,AATAATGG,0.329
5,TAATGGAA,0.256
6,CTAAAGAA,0.0205
7,ATAATAGG,0.157
8,GATAATTA,0.251
9,AGTATATG,0.157
10,CGATTAGC,-0.102
11,CATAGGCA,-0.0267
12,AGTAATTA,0.307
13,ATGGTAAT,0.128
14,ACATATAT,0.123
15,AAAGAAAA,0.18
16,GTTTACCA,0.107
17,ACGGAAAG,0.144
18,TGTTGGAA,0.122
19,CATGAACC,0.0622
